The % Inhibition is the change of the read-out against control, counted positive when it falls.

Molecules are shown by their SMILES. Hit rate of the full screen: of about 150,000 compounds, about 540 (0.36%) showed an effect of 50% or more. What follows is part of a selection rich in strong results, with near analogues and random picks from the rest.

For the assay, the system named is Plasmodium falciparum. Briefly: Primary screen in NF54 nanoGlo assay, in single point, at 2uM, 72h; a lower Z score goes with more inhibition. The assay is classed as functional, Erythrocyte. The conditions noted are these: timepoint 72 hour.
In the case of `Cc1ccc(C(=O)N2CCCC(C(=O)N3CCCC(c4nnc5ccccn45)C3)C2)cc1` (stereo not drawn), the “% Inhibition” value was -7% and the Z score is given as 1.13.

Turning to `O=C(NC[C@H](O)c1cccnc1)c1ncoc1C1CC1`, the “% Inhibition” value is recorded as -7% and the Z score amounted to 0.94.

With `C[C@@H](NCc1ccc2c(c1)COC(C)(C)O2)c1cccc(O)c1`, the “% Inhibition” value is -21% and the Z score is listed as 2.42.

Take `COc1cc(C)c(S(=O)(=O)N2CCc3cc4ccccc4nc32)cc1C`: the “% Inhibition” value was -10% and the Z score stood at 1.11.

For the compound `O=C(c1cccc(-c2noc(C3CCC3)n2)c1)N1CCN(c2ccccc2)CC1`, the “% Inhibition” value is reported as -3% and the Z score is given as 0.4.

With `Brc1ccc(-c2csc(Cc3nc(-c4ccc(Br)cc4)cs3)n2)cc1`, the “% Inhibition” value was -3% and the Z score is 0.3.

For `CC(CNC(=O)N(C)CCc1cccs1)N1CCOCC1C` (stereo not drawn), the “% Inhibition” value was 5% and the Z score is recorded as -0.94.

As to `O=C1COc2ccccc2N1Cc1nc(-c2ccc(N3CCOCC3)cc2)no1`, the “% Inhibition” value is on record as -19% and the Z score was found to be 2.51.

Regarding `CCc1ccc([C@H]2NCCc3[nH]cnc32)nc1`, the “% Inhibition” value was 55% and the Z score is reported as -5.21.

For the compound `Cc1cccc(NC(=O)[C@H]2CCN(c3cn[nH]c(=O)c3)C2)c1`, the “% Inhibition” value is 52% and the Z score is -0.4.

For `O=C(O)C[C@@H]1CN(C(=O)c2ccc3c(c2)OCO3)C[C@@H]1c1c[nH]nn1`, the “% Inhibition” value was -3% and the Z score was found to be 0.47.

For the compound `Cc1cc(C)c(S(=O)(=O)N2CC[C@H](n3cccn3)C2)s1`, the “% Inhibition” value is recorded as -1% and the Z score stood at 0.1.

Turning to `CC1CCC(C(C)C)C(OC(=O)Cn2nnc(C(N)=O)n2)C1` (stereo not drawn), the “% Inhibition” value was 19% and the Z score was -2.22.

Turning to `CC(C)c1noc(CN2CC[C@H](NC(=O)c3ccccn3)[C@@H](O)C2)n1`, the “% Inhibition” value is reported as -2% and the Z score came to 0.42.

Regarding `O=C(NC1=NN2C(=NC(c3ccc(Cl)cc3)=C[C@H]2c2ccc(F)cc2)N1)c1ccc(Cl)cc1`, the “% Inhibition” value is on record as 48% and the Z score came out at -9.04.

Regarding `C=CC[C@]1(C(=O)O)CCCN(Cc2c(C)nn(CC)c2C)C1`, the “% Inhibition” value is given as -6% and the Z score came out at 1.

On to `COc1ccc(C(=O)C[n+]2cc(-c3cccc(Br)c3)n(C)c2N)cc1`, for which the “% Inhibition” value is listed as 3% and the Z score is recorded as -0.43.

`O=C(CN1C(=O)CCC1=O)N1CCN(S(=O)(=O)c2ccc(Br)cc2)CC1`: the “% Inhibition” value was -14% and the Z score is reported as 1.24.

Consider `O=C(N[C@H]1CCS(=O)(=O)C1)c1cccc(Oc2cccc(C(F)(F)F)c2)c1`, for which the “% Inhibition” value came out at -25% and the Z score is listed as 2.94.

`Cc1ccc(CCN2CCC[C@@H]2C(=O)O)cc1`: the “% Inhibition” value is 3% and the Z score amounted to -0.5.

For `CN(CC(=O)NCc1ccco1)c1nnc(N2CCCC2=O)s1`, the “% Inhibition” value came to 73% and the Z score is recorded as -0.5.

Regarding `COc1ccc(-c2cc(C(F)(F)F)nc(-n3nc(-c4cccc(OC)c4)c(Cl)c3-c3cccc(OC)c3)n2)cc1`, the “% Inhibition” value turned out to be 91% and the Z score is listed as -10.21.

`Cc1ccc(N2C(=O)c3ccccc3[C@@H]2c2c[nH]c3ccccc23)cc1`: the “% Inhibition” value is 63% and the Z score is given as -5.25.

With `CCC(CC)C(=O)N(Cc1ccc(-c2ccc(Cl)cc2)o1)[C@H]1CCS(=O)(=O)C1`, the “% Inhibition” value was -7% and the Z score is 0.86.
